Screening data deposited in PubChem BioAssay by Broad Institute.
Hits are enriched below; roughly 3.4% of the tested compounds scored in any of these assays.
Ecoli rRNA inh – reduced GFP signal of wild-type E. coli, primary screen, bacterial rRNA inhibitor project, GFP/RFP fluorescence, OD600, single point | E. coli WT GFP vs humanized-ribosome RFP mutants, 24 h; hits give low values; DMSO median 0, no signal -100 | GFP signal change (wild-type ribosome), % (concentration not given with the values) | 350,000 tested, 1.6% active;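 active = significant combined selectivity score with lowered wild-type GFP, culture density cut under 30%, mutant RFP and density less affected; inactive = any of these conditions unmet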
LGR2 inh – inhibitors of bursicon-induced LGR2 CRE-luciferase signal, primary screen, cell-based, HEK293, CRE-luciferase reporter, bursicon stimulation. Drosophila bursicon receptor LGR2 (rickets). bursicon-stimulated, 4 h. inhibition, % at 9.99 µM. 380,000 tested, 0.35% active. AID 720647, 2013;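 active = drop in luminescence signal, shown as inhibition above about 50% in the replicate tests, limit read from the data, passing the limit was not always enough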;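 also: agonist challenge used bursicon conditioned medium at about half maximal strength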
PGC1a acetyl inh – inhibitors of PGC1a acetylation signal, primary screen, cell-based, U2OS, AlphaScreen, inhibitor mode. AlphaScreen anti-acetyl-lysine; with virally co-expressed GCN5 acetyltransferase. inhibition, % at 15.6 µM. 350,000 tested, 0.17% active. AID 651687, 2012;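 active = every replicate shows inhibition of at least 40%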;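 also: 0% = neutral control wells and 100% = positive control wells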
PAX8 reporter – inhibitors of PAX8-driven TPO luciferase reporter, primary screen, RMG-I cells, single concentration; inhibition, % at 12.6 µM; 360,000 tested, 1.2% active; SteadyGlo, 24 h; AID 652154, 2013;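 active = mean replicate inhibition at least 60% with every replicate also reaching 60%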;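 also: luciferase light reporting Pax8 driven TPO promoter activity; plate controls were median of neutral control wells for no effect and mitoxantrone controls for full effect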
SIRT5 block – SIRT5 desuccinylase inhibitors, primary screen, biochemical, fluorescence imaging, single point, set 5; NAD-dependent protein deacylase sirtuin-5, mitochondrial (Homo sapiens), Q9NXA8; Purified SirT5, succinyl-peptide AMC, trypsin-coupled fluorescence; inhibition, % at 15 µM; 330,000 tested, 1.1% active; in the data active = inhibition above about 15%
Target sequence (Q9NXA8 whole entry, looked up): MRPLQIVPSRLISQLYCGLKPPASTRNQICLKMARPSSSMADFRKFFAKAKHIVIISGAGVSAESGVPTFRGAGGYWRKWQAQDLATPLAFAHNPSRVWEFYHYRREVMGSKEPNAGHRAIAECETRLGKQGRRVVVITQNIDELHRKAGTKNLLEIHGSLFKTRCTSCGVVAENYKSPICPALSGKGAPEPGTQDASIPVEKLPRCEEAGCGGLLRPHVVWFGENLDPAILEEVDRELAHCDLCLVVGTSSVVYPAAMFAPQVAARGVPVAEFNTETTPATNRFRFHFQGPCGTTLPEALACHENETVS
EWS-Fli block – EWS/Fli-driven NR0B1 reporter inhibitors, primary screen, A673 cells, NR0B1 luciferase, luminescence, MLPCN library; viability-normalised; inhibition, % at 12.6 µM; 350,000 tested, 0.67% active;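 active = mean inhibition of at least 50% after viability correction, with every replicate also passing that limit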;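 also: firefly luciferase signal divided by Alamar Blue viability fluorescence both relative to DMSO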
* marks the source's active call; other numbers are inactive results; · = no result shown.

SMILES	Ecoli rRNA inh	LGR2 inh	PGC1a acetyl inh	PAX8 reporter	SIRT5 block	EWS-Fli block
COc1ccc(O)c(/C=N/NC(=S)Nc2cccnc2)c1	-28*	-23	·	-23	-6	5
O=C(Nc1nccs1)c1cc2cc(Cl)ccc2oc1=O	16	-11	8	1	21*	-5
O=C(Nc1nnc([C@H]2C[C@H](O)[C@@H](CO)O2)s1)Nc1cccc(Cl)c1Cl	-25*	-6	3	-43	·	-57
Cc1ccc(O)c(C(=O)c2cc(C#N)c(=O)n(Cc3ccccc3)c2)c1	-14	-14	-8	-26	-5	16
C[C@@H]1CN([C@H](C)CO)C(=O)c2cc(-c3cccnc3)cnc2O[C@H]1CN(C)Cc1ccc(-c2ccccc2)cc1	4	20	-9	·	2	57*
COc1ccc2c(COC(=O)CNC(=O)C34CC5CC(CC(C5)C3)C4)cc(=O)oc2c1	-32	-5	·	122*	-22	5
COc1ccc(S(=O)(=O)Cc2ccc(C(=O)NCc3cccnc3)o2)cc1	0	0	5	20	·	-2
COc1ccc2c3c([nH]c2c1)[C@@H](CO)N(C(=O)c1cccc(F)c1)CC31CCN(C(C)=O)CC1	0	·	·	·	·	·
COc1ccc2c3c(n(C)c2c1)[C@H](CO)N(S(C)(=O)=O)CC31CCN(CC2CC2)CC1	2	-13	·	·	5	-2
O=C(C[C@@H]1CC[C@@H]2[C@H](COC[C@H](O)CN2C(=O)c2cnccn2)O1)NCc1ccc(Oc2ccccc2)cc1	-6	-5	-2	·	3	·
O=S(=O)(c1ccc(N=C2NN=C(c3cc(F)ccc3F)CS2)cc1)N1CCOCC1	1	-17	-6	90*	27*	37
COc1ccc(OC)c(CNS(=O)(=O)c2cc(-c3cc(C)no3)ccc2OC)c1	1	5	51*	3	0	·
O=C1C(SCCO)=C(SCCO)C(=O)c2ccccc21	-48	19	4	114*	-6	64*
COc1cc(C2C3=C(COC3=O)Oc3cc4c(cc32)OCO4)cc(OC)c1O (stereo not drawn)	-6	-5	·	90*	-1	57*
COc1ccc(CC(N)c2csc(NC(=O)Nc3ccccc3Cc3ccccc3)n2)cc1 (stereo not drawn)	-54	-6	-27	24	-1	58*
C[C@@H]1CN([C@H](C)CO)C(=O)c2cc(NS(=O)(=O)c3ccc(Cl)cc3)ccc2O[C@@H](C)CCCCO[C@@H]1CN(C)Cc1ccc(C(F)(F)F)cc1	1	17	4	5	17*	-3
C[C@H](CO)N1C[C@H](C)[C@@H](CN(C)Cc2ccc(C(F)(F)F)cc2)OCCCC[C@H](C)Oc2ccc(NC(=O)Nc3ccc(F)cc3)cc2C1=O	-1	12	-12	88*	7	12
CCOc1cccc2sc(N(CCN(C)C)C(=O)CCS(=O)(=O)c3ccccc3)nc12	-2	3	5	14	-1	·
CCCc1ccc(OCc2ccc(C(=O)OC)o2)c(OC)c1	-19*	-82	-14	·	0	-29
CCOC(=O)[C@@H]1[C@H]2COc3ccccc3[C@H]2N2C(=O)N(c3ccc(F)cc3)C(=O)[C@]12C	0	-20	-4	10	-4	7
CNc1ccc(Br)cc(C(=O)/C=C/c2cc(OC)ccc2OC)c1=O	·	·	12	92*	·	·
CCCCN(C)CCNC(=O)c1cc2cc3ccc(OC)cc3nc2o1	-3	1	40	-16	-66	1
COc1ccc(CN(C)C(=O)C23CC4CC(CC(Cl)(C4)C2)C3)c(OC)c1OC	-29*	-3	-4	3	-2	4
COc1ccc(S(=O)(=O)Nc2cccc3c2O[C@@H](CN(C)S(=O)(=O)c2c(C)noc2C)[C@H](C)CN([C@@H](C)CO)C3=O)cc1	2	9	-11	·	5	9
CCn1c(CSCc2ccccc2)n[nH]c1=S	9	-3	14	5	37*	0
CN(C)CC(=O)N[C@H]1CC[C@H](CC(=O)O)O[C@@H]1CO	2	25	·	·	-6	-13
